# Measurements from PubChem BioAssay.
# Where “and” joins values, the source holds several entries; their conditions need not be identical. Equal entries are not always repeated. Inconclusive results are not listed. For some of these results: Results with a measured potency or affinity are listed apart. Calls of active or inactive are those of the source.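 The calls were made as follows, unless noted: active = thallium flux through the channel raised or lowered by more than 3 SD from vehicle-only wells, actives on both sides; inactive = the rest.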
# Columns and labels:
# [1] = MELAS cybrid and Rieske KO viability enhancers – cell-based, MELAS cybrids, Rieske KO mouse fibroblasts, CellTiter-Glo, primary screen (AID 1508586;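 active = mean z-score across replicates of 1.96 or higher in either the MELAS or the Rieske mutant cell line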;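 also: z relative to plate mean and SD of compound and empty wells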); settings: low glucose
# R275C/beta4 = experiment: BK channel mutant inhibitors and activators – cell-based, U2OS BacMam, thallium flux, beta subunits, selectivity assay, profiling panel (AID 1259406); settings: U2OS BacMam BK variants, at 30 µM;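 also: initial slope of Thallos dye fluorescence rise after thallium is added; log ratio against the mean of 0.3% DMSO vehicle wells on the same plate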
# [2] = blockers of polyQ-driven CASP3 activation – cell-based (AID 1583); settings: polyglutamine-induced caspase-3 activation, cell assay; stronger effect = higher value;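 tested at 10 µM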
# [3] = yeast 75Q aggregation reduction – 75Q-TubU reporter (AID 1593); settings: Yeast 75Q polyglutamine aggregation reporter
# [4] = restoration of touch response, mutant HTT neurons – whole organism, C. elegans mechanosensory neurons, N-terminal huntingtin (AID 1599); settings: C. elegans polyQ-huntingtin mechanosensory neurons, stronger effect = higher value
# [5] = blockers of cytochrome c efflux from mitochondria – biochemical, purified mitochondria (AID 1603); settings: stronger effect = lower value;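 also: mouse liver mitochondria challenged with calcium chloride; signal normalized to the plate average as 100%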
# [6] = polyglutamine aggregate formation blockers (AID 1604); settings: polyglutamine-induced protein aggregation inhibition assay; stronger effect = higher value; tested at 2.5 µM
# [7] = glutamate transport activators, MN-1 cells, MN-1 cell line (AID 1612); settings: MN-1 motor neuron cells, stronger effect = higher value;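 also: tested at 1 µM final; 0% = mean of DMSO vehicle wells on each plate; positive means more glutamate uptake than control and negative means less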
# [8] = 75Q-TubH aggregate inhibition, S. cerevisiae, yeast (AID 1616); settings: S. cerevisiae 75Q-TubH polyglutamine aggregation suppression; stronger effect = higher value
# [9] = chitosan synthesis blockers in C. neoformans – flow cytometry, Cibacron Brilliant Red staining (AID 1347148; call rule not given here;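 also: compound exposure lasted three days at 37 degrees C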); settings: Cryptococcus neoformans chitosan, stronger effect = lower value; at 10 µM unless noted
# [10] = viability loss in pontine glioma line – cell-based, SU-DIPG-XVII, MIPE5.0, CellTiter-Glo, qHTS, dose response (AID 1347060; cut-off not given, nearly all actives have AC50 up to about 26 µM); settings: CellTiter-Glo ATP luminescence
# [11] = viability loss in pontine glioma line – cell-based, SU-DIPG-XIII, MIPE4.0, CellTiter-Glo, qHTS, dose response (AID 1347061; cut-off not given, nearly all actives have AC50 up to about 37 µM;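 also: cells exposed to compound for 48 hours before readout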); settings: CellTiter-Glo ATP luminescence
# [12] = viability loss in pontine glioma line – cell-based, JHH-DIPG-1, MIPE4.0, CellTiter-Glo, qHTS, dose response (AID 1347062; cut-off not given, nearly all actives have AC50 up to about 27 µM); settings: JHH-DIPG-1 viability, CellTiter-Glo ATP luminescence
# [13] = viability loss in pontine glioma line – cell-based, SU-DIPG-XIII, MIPE5.0, CellTiter-Glo, qHTS, dose response (AID 1347064; cut-off not given, nearly all actives have AC50 up to about 23 µM); settings: CellTiter-Glo ATP luminescence
# [14] = growth inhibition of DIPG cells – cell-based, MIPE4.0 library, CellTiter-Glo luminescence, qHTS (AID 1347066; cut-off not given, nearly all actives have AC50 up to about 30 µM;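 also: cells exposed to compound for 48 hours before readout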); settings: SU-DIPG-VI viability, CellTiter-Glo ATP luminescence
# [15] = test system: Aerobactin synthetase IucA (Klebsiella pneumoniae); experiment: inhibition of K. pneumoniae IucA enzyme – biochemical, Tocris library, absorbance (AID 1345561; call rule not given here;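 also: 100% = enzyme without compound and 0% = no enzyme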); settings: purified IucA enzyme assay, absorbance (OD) read-out; stronger effect = lower value;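 tested at 8 µM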
# [16] = compounds altering viability of human ES cells (AID 493140; call rule not given here;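 also: cells exposed to compounds for four days before counting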); settings: human embryonic stem cell survival screen; stronger effect = higher value
# [17] = GFP-Q80 aggregate reduction, neuronal-like cells, cell-based, NGF-treated PC12, GFPQ80 (AID 1614); settings: PC12 NGF-treated GFP-polyQ80 inclusion reduction;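 also: lower means fewer inclusions and 0 means no inclusions at all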
# [18] = MELAS cybrid survival, CellTiter-Glo 48 h, stronger effect = higher value
# [19] = Rieske KO mouse fibroblast survival, CellTiter-Glo 72 h
compound,measurement,setting,value
C[C@]12CC(=CO)C(=O)C[C@@H]1CC[C@@H]1[C@@H]2CC[C@@]2(C)[C@H]1CC[C@]2(C)O,z-score,[1]; [18],0.172 (inactive)
same,z-score,[1]; [19],0.741
same,log fold change Tl+ flux,R275C/beta4,0.148 (active)
CC[C@@H]1/C=C/C=C/C[C@H](C)[C@@H](O)[C@](C)(O)C(=O)[C@H](C)[C@@H](O)[C@H](C)C(=O)[C@H](C)[C@@H](O)[C@H](C)/C=C/C(=O)O[C@H]2[C@@H](C)[C@@H](CC1)O[C@@]1(CC[C@@H](C)[C@@H](C[C@H](C)O)O1)[C@@H]2C,inhibition,[2],-0.04%
same,score,[3],-0.11
same,rescue above control,[4],-7.82
same,cytochrome c release ratio,[5],1.21
same,inhibition of aggregation,[6],-10.6%
same,glutamate uptake change,[7],5.74%
same,aggregation suppression score,[8],0.0317
same,fold fluorescence,[9],5.62 [at 63.2 µM] (inactive)
CC1CCC[C@H](O)CCCCCc2cc(O)cc(O)c2C(=O)O1 (some centres not stated),log fold change Tl+ flux,R275C/beta4,0.0349 (inactive)
CC[C@@H](C(N)=O)N1CCCC1=O,outcome,[10],inactive
same,outcome,[11],inactive
same,outcome,[12],inactive
same,outcome,[13],inactive
same,outcome,[14],inactive
same,z-score,[1]; [18],-0.985 (inactive) and 0.498 (inactive)
same,z-score,[1]; [19],0.204 and -0.0344
same,log fold change Tl+ flux,R275C/beta4,-0.0209 (inactive)
O[C@@H]1CCCC[C@H]1N1CCC(c2ccccc2)CC1,remaining activity,[15],96.8% (inactive)
same,z-score,[1]; [18],-0.566 (inactive)
same,z-score,[1]; [19],-0.671
O=C1Nc2ccc(Cl)cc2C(c2ccccc2Cl)=NC1O (configuration not stated),inhibition,[2],-16.4%
same,score,[3],0.78
same,rescue above control,[4],-10.3
same,cytochrome c release ratio,[5],1.2
same,inhibition of aggregation,[6],21.1%
same,glutamate uptake change,[7],-7.53%
same,aggregation suppression score,[8],0.626
NC(=NCc1ccc(Cl)cc1)SCCCc1cnc[nH]1,remaining activity,[15],102% (inactive)
CCCCC/C=C\C/C=C\C/C=C\C/C=C\CCCC(=O)Nc1ccc(O)cc1,remaining activity,[15],113% (inactive)
O=C1CN=C(c2ccccc2)c2cc([N+](=O)[O-])ccc2N1,log fold change Tl+ flux,R275C/beta4,0.0133 (inactive)
C[C@]12CC[C@H]3[C@@H](CCC4=CC(=O)CC[C@@H]43)[C@@H]1CC[C@@H]2O,z-score,[1]; [18],0.634 (inactive)
same,z-score,[1]; [19],0.271
same,log fold change Tl+ flux,R275C/beta4,-0.0252 (inactive)
C[C@]12CCC(=O)C[C@@H]1CC[C@@H]1[C@@H]2CC[C@@]2(C)[C@H]1CC[C@]2(C)O,log fold change Tl+ flux,R275C/beta4,0.00195 (inactive)
COc1ccc2[nH]cc(C3=CCNCC3)c2c1,remaining activity,[15],103% (inactive)
same,log fold change Tl+ flux,R275C/beta4,0.0779 (inactive)
NCCc1ccccn1,remaining activity,[15],108% (inactive)
same,log fold change Tl+ flux,R275C/beta4,-0.0421 (inactive)
COc1ccc2c(c1)C13CCCC[C@@H]1C(C2)N(C)CC3 (some centres not stated),survival,[16],5.75 (inactive)
Clc1ccc(CON=C(Cn2ccnc2)c2ccc(Cl)cc2Cl)c(Cl)c1,log fold change Tl+ flux,R275C/beta4,0.02 (inactive)
CN1C(=O)CN=C(c2ccccc2)c2cc(Cl)ccc21,inhibition,[2],-7.18%
same,score,[3],0.95
same,rescue above control,[4],0.67
same,cytochrome c release ratio,[5],0.88
same,inhibition of aggregation,[6],26.5%
same,glutamate uptake change,[7],-26.8%
same,inclusion score,[17],2
same,aggregation suppression score,[8],0.718
same,log fold change Tl+ flux,R275C/beta4,0.0195 (inactive)
